The values that follow come from PubChem BioAssay (NCATS).

Inconclusive results are not listed. Active and inactive are the calls of the source. Unless noted, calls come from the whole dose curve; as a rule, active = well fitted curve in the direction sought with a large enough effect; inconclusive = small, poorly fitted or top-dose-only effect, or another doubt; inactive = no such curve, though single readings can be large; an effect the other way counts as inactive or inconclusive.

Assay [1] in a line: S16 Schwann cell viability assay (CellTiter-Glo assay) (AID 624031). Note: nearly all actives have a fitted effect of over 70% in size. Note: potency is the fitted concentration of half-maximal effect. A digest of the protocol: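 Following overnight culture in 10% FBS DMEM, parental S16 rat Schwann cells are dosed for 24 h at 37 °C. Viability is read as CellTiter-Glo luminescence and expressed as % activity relative to DMSO (0%) and no-cell wells.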
(In ATP-based viability assays light output follows the ATP content of the culture.)

Assay [2] is described as follows: S16 Schwann cell PMP22 intronic element firefly luciferase assay (AID 624032). Note: nearly all actives have a fitted effect of over 30% in size. Note: potency is the fitted concentration of half-maximal effect. A digest of the protocol:
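Luciferase reporter of PMP22 intronic-element expression in stably transfected S16 rat Schwann cells, read by ONE-Glo luminescence after 24 h compound exposure at 37 C. Activity scaled between DMSO (0%) and positive-control PTC124; concentration-effect curves quality-classified.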

A short description of assay [3]: S16 Schwann cell PMP22 intronic element beta-lactamase assay (AID 624044; calls by dose curve; note: nearly all actives have a fitted effect of over 15% in size; note: potency is the fitted concentration of half-maximal effect). In outline:
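Rat S16 Schwann cells with beta-Lac driven by a PMP22 intronic element, compound-treated 24 h at 37 °C. LiveBLAzer FRET B/G read: 460 nm normalized to potassium clavulanate vs DMSO; 535 nm FRET as viability; concentration-effect curves classified.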

Assay [4] is described as follows: qHTS of Trypanosoma Brucei Inhibitors: LOPAC Validation (AID 624147). Note: potency is the fitted concentration of half-maximal effect. A digest of the protocol: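 Glycolytic pyruvate kinase of T. brucei was incubated with substrate, test compound and 130 uM ADP for 45 minutes at room temperature. Luminescent Kinase-Glo Plus signal was measured after 10 minutes.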
On the technique in general: In qHTS, concentration-response curves come from the screen itself.

Assay [5] is described as follows: HTS Assay for Allosteric Antagonists of the Human D2 Dopamine Receptor: Hit Validation in HTRF (AID 624455).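 Note: stable D1 dopamine receptor cell line scored for blocking the D1 response; % is set by controls: 0 for no effect and ±100 for the full control effect.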 A digest of the protocol: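 First, antagonism was screened by calcium flux in a force-coupled, inducible Hek293 Trex D2 line challenged with EC80 dopamine. Hits then went into an HTRF assay in cells stably expressing D1, testing inhibition of the D1 response.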
(In general: Time-resolved FRET reads energy transfer from a long-lived donor to a nearby acceptor.)

Assay [6] can be described thus: Cytotoxicity counterscreen for NFkB agonists and antagonists (AID 624476).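 Note: cells exposed to compound for 48 hours; % is set by controls: 0 for no effect and ±100 for the full control effect.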
Assay [7] is described as follows: qHTS Assay for Identification of Small Molecule Agonists for NFkB Signaling Pathway. (AID 624478).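 Note: compounds tested together with TNF alpha at its EC50 of 10 pM; 0% is about no effect.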 In outline:
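ME-180 cervical carcinoma, stable NFkB-RE beta-lactamase reporter; 1000 cells/well, overnight attachment; cpd + TNF alpha 10 pM final, 5 h 37 C; LiveBLAzer 2 h RT; FRET 460/530 nm, ex 405 nm.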

Assay [8] in a line: Cell Proliferation Assay against the TMD8 Cell Line (AID 651645).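 Note: cells exposed to compound for 48 h before reading.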 As to conditions: TMD8 DLBCL cell line proliferation/viability; at 46.1 µM (top of the series) unless noted. In outline: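 Luminescent ATP read-out (CellTiter-Glo, 15 min RT) after 48 h compound exposure of log-growing TMD8 cells at 37C; percent activity scaled between DMSO as 100% and 9.2 uM bortezomib final as 0%.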

For assay [9], the target named is Glutaminase kidney isoform, mitochondrial (Homo sapiens) (UniProt O94925). The experiment in a line: qHTS for Inhibitors of Glutaminase (GLS): LOPAC Validation (AID 624146). Note: nearly all actives have a fitted effect of over 60% in size. Note: potency is the fitted concentration of half-maximal effect. In outline:
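Enzyme dispensed in phosphate buffer (45 mM, pH 8.2, 0.02% Tween-20), compounds pinned in, then 1 mM L-glutamine solution and the glutamate oxidase–HRP–Amplex Red mix added; fluorescence read immediately and again after 30 min at room temperature.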

Assay [10] in a line: qHTS Assay for Identification of Small Molecule Antagonists for NFkB Signaling Pathway. (AID 624479; calls by dose curve;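 note: pathway stimulated with TNF alpha; % is set by controls: 0 for no effect and ±100 for the full control effect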).

Sequence of Glutaminase kidney isoform, mitochondrial (Homo sapiens) (O94925 whole entry, looked up, canonical isoform): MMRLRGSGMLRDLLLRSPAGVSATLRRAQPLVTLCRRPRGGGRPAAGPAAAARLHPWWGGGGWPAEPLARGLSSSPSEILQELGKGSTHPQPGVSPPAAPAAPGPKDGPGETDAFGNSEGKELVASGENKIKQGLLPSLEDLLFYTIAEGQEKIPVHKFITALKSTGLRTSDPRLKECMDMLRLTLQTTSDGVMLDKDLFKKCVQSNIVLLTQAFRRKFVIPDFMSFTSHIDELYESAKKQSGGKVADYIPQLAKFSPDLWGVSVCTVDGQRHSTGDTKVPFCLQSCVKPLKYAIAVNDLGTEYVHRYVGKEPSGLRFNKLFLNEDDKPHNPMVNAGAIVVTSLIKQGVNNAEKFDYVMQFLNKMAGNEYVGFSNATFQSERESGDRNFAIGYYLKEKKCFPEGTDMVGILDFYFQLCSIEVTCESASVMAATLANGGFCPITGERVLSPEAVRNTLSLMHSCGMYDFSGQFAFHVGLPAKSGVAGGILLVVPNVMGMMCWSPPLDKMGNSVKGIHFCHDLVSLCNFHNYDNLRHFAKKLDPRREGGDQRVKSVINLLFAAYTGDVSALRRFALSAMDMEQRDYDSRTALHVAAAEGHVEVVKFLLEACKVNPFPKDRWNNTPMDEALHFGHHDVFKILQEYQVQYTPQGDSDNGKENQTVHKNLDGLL

Regarding `Cc1cc2cc3c(C)cc(=O)oc3c(C)c2o1`, the Potency entry in assay [1], in assay [2] and in [3] was “inactive” each time.
For the compound `CCC[C@@H]1C[C@@H](C(=O)N[C@@H]([C@H]2O[C@H](SC)[C@H](O)[C@@H](O)[C@H]2O)[C@@H](C)O)N(C)C1`, the Potency entry in assay [1], in [2] and in assay [3] was “inactive” each time.
With `CCC1=C(C)CN(C(=O)NCCc2ccc(S(=O)(=O)NC(=O)NC3CCC(C)CC3)cc2)C1=O` (stereo unspecified), the Potency result in assay [1] and in assay [3] was “inactive” each time. For the same compound, in assay [2], the Potency was 32.2 µM (active).
As to `O=C(O)c1cn(-c2ccc(F)cc2)c2cc(N3CCNCC3)c(F)cc2c1=O`, the Potency result in assay [1], in [2] and in assay [3] was “inactive” throughout.
As to `C[C@H](Cn1cnc2c(N)ncnc21)OCP(=O)(O)O`, the Potency entry in [1], in assay [2] and in assay [3] was “inactive” each time.
Regarding `CNC[C@@H](O)[C@@H](O)[C@H](O)[C@H](O)CO`, the Potency entry in [1], in assay [2] and in assay [3] was “inactive” throughout.
Consider `O=C1CCc2ccc(OCCCCN3CCN(c4cccc(Cl)c4Cl)CC3)cc2N1`, for which the Potency is 32.2 µM (active) in assay [1] and 22.8 µM (active) in assay [2]. In addition, in [3], the Potency entry was “inactive”.
For the compound `O=C(OC1C[C@H]2CC[C@@H](C1)[N+]21CCCC1)C(O)(c1ccccc1)c1ccccc1` (stereo partly specified), the Potency entry in assay [1], in assay [2] and in assay [3] was “inactive” each time.
As for `CCCCc1ccc2nc(NC(=O)OC)[nH]c2c1`, the Potency entry in assay [1] and in [2] was “inactive” throughout. For the same compound, the Potency in assay [3] was 0.239 µM (active).
In the case of `O=C(CS(=O)Cc1ccco1)NCC=CCOc1cc(CN2CCCCC2)ccn1` (stereo unspecified), the Potency entry in assay [1] and in [2] was “inactive” in each case.
With `Oc1ccc(OCc2ccccc2)cc1`, the Potency result in assay [1] and in assay [2] was “inactive” in each case. Further, the Potency in assay [3] was 6.73 µM (active).
On to `NNc1nncc2ccccc12`, for which the Potency result in assay [1], in assay [2] and in assay [4] was “inactive” each time. Besides, the outcome in [5] was inactive.
Consider `Cc1c(OCC(F)(F)F)ccnc1CS(=O)c1nc2ccccc2[nH]1` (stereo unspecified), for which the Potency result in [1], in assay [3] and in [4] was “inactive” each time. In addition, the compound was classed as inactive in assay [5].
In the case of `Cc1ccc(NC(=O)c2ccc(CN3CCN(C)CC3)cc2)cc1Nc1nccc(-c2cccnc2)n1`, the Potency entry in assay [2] and in assay [6] was “inactive” throughout. The call in [7] was inactive. Moreover, in assay [8], the viability (% of control) turned out to be 48.3%.
As for `COC1=C(OC)C(=O)C(CCCCCCCCCCO)=C(C)C1=O`, in assay [3], the Potency result was “inactive”.
Take `Cc1ccc(C)c(OCCCC(C)(C)C(=O)O)c1`: the Potency entry in assay [1], in assay [2] and in assay [3] was “inactive” each time.
Turning to `CCCCC(CC)COC(=O)C(C#N)=C(c1ccccc1)c1ccccc1` (stereo unspecified), the Potency result in [1] and in [3] was “inactive” each time.
`CC(=O)N1CCN(c2ccc(OC[C@H]3CO[C@](Cn4ccnc4)(c4ccc(Cl)cc4Cl)O3)cc2)CC1`: the Potency entry in assay [9] and in assay [4] was “inactive” in each case. The outcome in [5] was inactive.
Regarding `CCCCN(CCCC)CCC(O)c1cc2c(Cl)cc(Cl)cc2c2cc(C(F)(F)F)ccc12` (stereo unspecified), the Potency entry in [1] and in assay [3] was “inactive” throughout.
`NCCCCNCCCN`: the Potency entry in assay [9] and in assay [4] was “inactive” throughout. Moreover, the result in assay [5] was inactive.
Turning to `CC1(C)NC(=O)N(c2ccc([N+](=O)[O-])c(C(F)(F)F)c2)C1=O`, the Potency entry in assay [1], in assay [3], in assay [9] and in assay [4] was “inactive” in each case. Also, in assay [5], the compound was classed as inactive.
For the compound `CCN(CCO)CCCC(C)Nc1ccnc2cc(Cl)ccc12` (stereo unspecified), the Potency result in assay [1], in assay [2], in [3], in [6] and in assay [10] was “inactive” throughout. Also, the call in assay [7] was inactive. Also, the viability (% of control) in [8] worked out at 114%.
Consider `CN(c1nccc(=O)[nH]1)C1CCN(c2nc3ccccc3n2Cc2ccc(F)cc2)CC1`, for which the Potency entry in assay [2] and in assay [3] was “inactive” throughout.
In the case of `COc1ccc2cc([C@H](C)C(=O)O)ccc2c1`, the Potency result in assay [1], in assay [2], in assay [9] and in assay [4] was “inactive” each time.
In the case of `O=C1c2ccccc2-c2n[nH]c3cccc1c23`, the Potency result in assay [1], in [2], in assay [3], in assay [9] and in [4] was “inactive” each time. In addition, the outcome in [5] was inactive.
As for `NC(=NCc1ccccc1)NC(=O)c1nc(Cl)c(N)nc1N`, the Potency result in assay [9] and in assay [4] was “inactive” throughout. In [5], the result was inactive.
`Cc1cc(=O)c2c(O)c3c(O)cc(=O)c4c3c3c(cc(O)c1c23)C(C)(C)C=4O`: the Potency result in assay [2] was “inactive”.
For the compound `Nc1cccc2c1CN(C1CCC(=O)NC1=O)C2=O` (stereo unspecified), the Potency result in assay [1], in assay [2], in assay [6] and in assay [10] was “inactive” in each case. Also, in [7], the outcome was inactive. Also, the viability (% of control) in assay [8] was determined as 102% [at 92.2 µM].
Take `Nc1nc(OCc2ccccc2)c2[nH]cnc2n1`: the Potency result in [9] and in assay [4] was “inactive” throughout. The compound was classed as inactive in assay [5].
On to `O=C(NCC1CCCCN1)c1cc(OCC(F)(F)F)ccc1OCC(F)(F)F` (stereo unspecified), for which the Potency result in assay [2] and in assay [3] was “inactive” in each case.
Regarding `O=C(O)c1cccnc1Nc1cccc(C(F)(F)F)c1`, the Potency result in assay [1], in assay [2], in assay [9] and in assay [4] was “inactive” each time. In addition, the call in assay [5] was inactive.
As for `O=c1cc(N2CCOCC2)oc2c(-c3ccccc3)cccc12`, the Potency entry in assay [9] and in assay [4] was “inactive” in each case. In addition, in assay [5], the compound was called inactive.
With `CC(C)c1ccc2oc3nc(N)c(C(=O)O)cc3c(=O)c2c1`, the Potency result in assay [1] and in assay [3] was “inactive” each time.
Consider `CNC[C@H](O)c1ccc(O)c(O)c1`, for which the Potency result in [1], in assay [2], in assay [9] and in assay [4] was “inactive” throughout.
`CCN(CC)C(=S)SSC(=S)N(CC)CC`: the results for the Potency in assay [2], in assay [9] and in assay [4] were 4.55 µM (active), 7.94 µM (active) and 9.53 µM (active), respectively.
In the case of `COc1cc2c(cc1OC)C1CC(=O)C(CC(C)C)CN1CC2` (stereo unspecified), the Potency entry in assay [1] and in assay [4] was “inactive” throughout.
